Measurements as given in PubChem BioAssay (EPA / NIEHS).
Several values for one entry are separate records, joined by “and”; a condition that tells them apart may be missing. Equal entries are not always repeated. Where a structure was tested more than once in an assay, its records may differ in their call. Activity calls are given as the source filed them. Rule for the calls: active = hit-call score of the fitted dose curve at least 0.9, where 1 is the maximum; inactive = score below 0.9.

Experiments:
[1] = BSK_CASM3C_SRB: Viability Assessment in the BioMAP Diversity Plus: CASM3C Assay (AID 2283050); details: primary human coronary artery smooth muscle cells;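 note: total protein by SRB staining as cytotoxicity measure in parallel cultures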
[2] = read-out: Thrombomodulin, THBD (gene 7056); test: BSK_CASM3C_Thrombomodulin: BioMAP Diversity Plus: CASM3C Assay for Thrombomodulin Biomarker Activity (AID 2283051); details: primary human coronary artery smooth muscle cells; actives raise or lower the signal;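 note: thrombomodulin protein level measured by ELISA 24 h after dosing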
[3] = read-out: Tissue Factor, F3 (gene 2152); test: BSK_CASM3C_TissueFactor: BioMAP Diversity Plus: CASM3C Assay for Tissue Factor Biomarker Activity (AID 2283052); details: primary human coronary artery smooth muscle cells; actives raise or lower the signal;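 note: cell surface tissue factor protein level read by ELISA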
[4] = read-out: Interferon-gamma inducible Protein 10 (IP10), CXCL10 (gene 3627); test: BSK_hDFCGF_IP10: BioMAP Diversity Plus: hDFCGF Assay for Interferon-gamma inducible Protein 10 (IP10) Biomarker Activity (AID 2283053); details: primary human foreskin fibroblasts; actives raise or lower the signal
How it was run: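 IP-10 levels, quantified by ELISA, are taken from human foreskin fibroblast cultures 24 h after chemical treatment, with DMSO serving as negative control and baseline for bidirectional analysis.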

[5] = read-out: Urokinase-type plasminogen activator receptor (uPAR), PLAUR (gene 5329); test: BSK_CASM3C_uPAR: BioMAP Diversity Plus: CASM3C Assay for Urokinase-type plasminogen activator receptor (uPAR) Biomarker Activity (AID 2283054); details: primary human coronary artery smooth muscle cells; actives raise or lower the signal;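 note: cell-surface uPAR protein level quantified by ELISA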
[6] = read-out: Vascular cell adhesion molecule 1 (VCAM1), VCAM1 (gene 7412); test: BSK_CASM3C_VCAM1: BioMAP Diversity Plus: CASM3C Assay for Vascular cell adhesion molecule 1 (VCAM1) Biomarker Activity (AID 2283055); details: primary human coronary artery smooth muscle cells; actives raise or lower the signal;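 note: VCAM-1 protein level quantified by ELISA on the cells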
[7] = read-out: Epidermal growth factor receptor (EGFR), EGFR (gene 1956); test: BSK_hDFCGF_EGFR: BioMAP Diversity Plus: hDFCGF Assay for Epidermal growth factor receptor (EGFR) Biomarker Activity (AID 2283057); details: primary human foreskin fibroblasts; actives raise or lower the signal
How it was run: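 Measured by ELISA: EGFR levels on primary human foreskin fibroblasts 24 h after chemical treatment, analysed relative to DMSO with bidirectional fitting.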

[8] = read-out: Interleukin-8 (IL8), CXCL8 (gene 3576); test: BSK_hDFCGF_IL8: BioMAP Diversity Plus: hDFCGF Assay for Interleukin-8 (IL8) Biomarker Activity (AID 2283058); details: primary human foreskin fibroblasts; actives raise or lower the signal
How it was run: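 Fibroblast monolayers (human foreskin, hDFCGF) received test chemical for 24 h before ELISA detection of IL-8; either increases or decreases relative to DMSO count as activity.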

[9] = BSK_hDFCGF_Proliferation: Cell Proliferation Assessment in the BioMAP Diversity Plus: hDFCGF Assay (AID 2283059); details: primary human foreskin fibroblasts;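 note: curves fitted for both rise and fall of signal versus DMSO baseline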
How it was run: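 This proliferation readout used SRB total-protein staining of human foreskin fibroblasts […], normalized to DMSO with bidirectional curve fitting.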

[10] = read-out: Macrophage colony-stimulating factor (MCSF), CSF1 (gene 1435); test: BSK_hDFCGF_MCSF: BioMAP Diversity Plus: hDFCGF Assay for Macrophage colony-stimulating factor (MCSF) Biomarker Activity (AID 2283060); details: primary human foreskin fibroblasts; actives raise or lower the signal
How it was run: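 fibroblasts (human foreskin, primary), 24 h post-dose; M-CSF by ELISA; bidirectional fit, DMSO = baseline.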

[11] = BSK_hDFCGF_SRB: Viability Assessment in the BioMAP Diversity Plus: hDFCGF Assay (AID 2283061); details: primary human foreskin fibroblasts;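 note: cells exposed to compound for 24 h before the read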
How it was run: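 SRB-based viability read on primary human skin fibroblasts at 24 h: TCA fixation, 0.1% dye, 560 nm. Gain or loss of signal is fitted against the DMSO negative control.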

[12] = read-out: TIMP metallopeptidase inhibitor 1 (TIMP1), TIMP1 (gene 7076); test: BSK_hDFCGF_TIMP1: BioMAP Diversity Plus: hDFCGF Assay for TIMP metallopeptidase inhibitor 1 (TIMP1) Biomarker Activity (AID 2283062); details: primary human foreskin fibroblasts; actives raise or lower the signal
How it was run: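 Bidirectional curve fitting against DMSO baseline yielded this endpoint, based on ELISA detection of TIMP-1 in primary human foreskin fibroblasts exposed to compound for 24 h.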

[13] = read-out: Monokine induced gamma interferon (MIG), CXCL9 (gene 4283); test: BSK_hDFCGF_MIG: BioMAP Diversity Plus: hDFCGF Assay for Monokine induced gamma interferon (MIG) Biomarker Activity (AID 2283063); details: primary human foreskin fibroblasts; actives raise or lower the signal
How it was run: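 Endpoint derived by bidirectional fitting relative to DMSO; MIG quantified via ELISA in primary human foreskin fibroblasts harvested 24 h after dosing.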

[14] = read-out: Matrix Metallopeptidase 1 (MMP1), MMP1 (gene 4312); test: BSK_hDFCGF_MMP1: BioMAP Diversity Plus: hDFCGF Assay for Matrix Metallopeptidase 1 (MMP1) Biomarker Activity (AID 2283064); details: primary human foreskin fibroblasts; actives raise or lower the signal
How it was run: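 Primary human foreskin fibroblasts exposed to chemicals for 24 h; MMP1 measured by ELISA. Cytotoxicity tracked by SRB staining in parallel cultures; bidirectional fit relative to DMSO.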

[15] = read-out: Vascular cell adhesion molecule 1 (VCAM1), VCAM1 (gene 7412); test: BSK_hDFCGF_VCAM1: BioMAP Diversity Plus: hDFCGF Assay for Vascular cell adhesion molecule 1 (VCAM1) Biomarker Activity (AID 2283065); details: primary human foreskin fibroblasts; actives raise or lower the signal;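 for AC50: VCAM-1 protein level quantified by ELISA after 24 h chemical exposure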
How it was run: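 Measured after 24 h chemical treatment of primary human skin fibroblasts, VCAM-1 was detected by ELISA and concentration-response analysed in both directions versus DMSO vehicle.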

[16] = read-out: Plasminogen activator inhibitor-1 (PAI1), SERPINE1 (gene 5054); test: BSK_hDFCGF_PAI1: BioMAP Diversity Plus: hDFCGF Assay for Plasminogen activator inhibitor-1 (PAI1) Biomarker Activity (AID 2283066); details: primary human foreskin fibroblasts; actives raise or lower the signal
How it was run: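 PAI-1 levels, determined by ELISA, served as the endpoint in human foreskin fibroblast cultures exposed to compound for 24 h, with DMSO as baseline.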

[17] = read-out: Intercellular Adhesion Molecule 1 (ICAM1), ICAM1 (gene 3383); test: BSK_KF3CT_ICAM1: BioMAP Diversity Plus: KF3CT Assay for Intercellular Adhesion Molecule 1 (ICAM1) Biomarker Activity (AID 2283067); details: primary human keratinocytes with fibroblasts; actives raise or lower the signal
How it was run: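 Bidirectional curve fitting against a DMSO baseline was applied to ICAM-1 ELISA signal from primary human skin co-cultures harvested 24 h after treatment, with SRB staining of parallel wells for overt cytotoxicity.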

[18] = read-out: Interferon-gamma inducible Protein 10 (IP10), CXCL10 (gene 3627); test: BSK_KF3CT_IP10: BioMAP Diversity Plus: KF3CT Assay for Interferon-gamma inducible Protein 10 (IP10) Biomarker Activity (AID 2283068); details: primary human keratinocytes with fibroblasts; actives raise or lower the signal
How it was run: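 Signal is secreted/surface IP-10 by ELISA in a human primary skin co-culture of keratinocytes and foreskin fibroblasts, taken 24 h post-dosing; DMSO served as negative control.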

[19] = BSK_KF3CT_SRB: Viability Assessment in the BioMAP Diversity Plus: KF3CT Assay (AID 2283069); details: primary human keratinocytes with fibroblasts;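 note: total protein by sulforhodamine B staining as a cytotoxicity measure; fitted for both signal gain and loss against DMSO baseline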
How it was run: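 Human keratinocyte and foreskin fibroblast co-culture exposed to chemical for 24 h. Total protein measured in parallel cultures by 0.1% sulforhodamine B staining after 10% TCA fixation, read at 560 nm; bidirectional fit relative to DMSO.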

[20] = read-out: Collagen III, COL3A1 (gene 1281); test: BSK_hDFCGF_CollagenIII: BioMAP Diversity Plus: hDFCGF Assay for Collagen III Biomarker Activity (AID 2283056); details: primary human foreskin fibroblasts; actives raise or lower the signal
How it was run: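 Response relative to DMSO, fitted in both directions, reflects ELISA-measured collagen III in human primary skin fibroblasts 24 h after compound addition.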

Measured: AC50

C=CC(=O)OCC(CO)(COC(=O)C=C)COC(=O)C=C
active: [1] 1.61 µM | [2] 4.58 µM | [3] 1.25 µM | [4] 16 nM | [5] 501 nM | [6] 206 nM | [8] 3.97 µM | [9] 16 nM | [10] 37.7 nM | [11] 0.0163 µM | [12] 16 nM | [13] 17.7 nM | [14] 146 nM | [15] 26.3 nM | [16] 26.6 nM | [17] 682 nM | [18] 1.08 µM | [19] 592 nM
inactive: [7]

C=C(C)C(N)=O
not listed: [16]
inactive: all other assays above

O=C(O)C(F)(F)OC(F)(F)C(F)(F)OC(F)(F)C(F)(F)C(F)(F)C(F)(F)F
active: [4] 15.6 µM and 18.7 µM | [10] 6.97 µM and 30 µM | [11] 10.4 µM | [13] 12 µM and 48.6 µM | [15] 5.95 µM and 13.8 µM | [18] 32.2 µM and 30 µM
inactive: [1] | [2] | [3] | [5] | [6] | [7] | [8] | [9] | [11] | [12] | [14] | [17] | [19]

COc1ccccc1NC(=O)CC(C)=O
not listed: [16] | [20]
inactive: all other assays above

CC=CC(=O)C1=C(C)C=CCC1(C)C
not listed: [16] | [20]
inactive: all other assays above
